FBPA Giardia inh = qHTS Assay for Inhibitors of Fructose-1,6-bisphosphate Aldolase from Giardia Lamblia | A8B2U2 | purified Giardia FBPA | Potency, µM (doses to about 59.6 µM), for the others: at the top dose activity, negative = inhibition, actives largely listed as inhibitors | 290,000 tested, 0.71% active | AID 2451, 2010; also: potency is read from the fitted curve at half-maximal effect; % is scaled to controls: 0 for no effect and ±100 for the full control effect; nearly all actives have a fitted effect of over 55% in size
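Giardia FBPA (40 nM reagent) was preincubated 10 min at RT with compound (up to 57.5 uM final), then substrate plus GAPDH/TPI/NAD/arsenate coupling system with diaphorase/resazurin was added; resorufin fluorescence (525/598 nm) was read after 20 min.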
LmPK inhibitor = qHTS Assay for Inhibitors of Leishmania Mexicana Pyruvate Kinase (LmPK); Q27686; purified LmPK, Kinase-Glo ATP luminescence, 1 h; Potency, µM (highest dose often 57.5 µM), without a hit: top-dose activity change, negative = inhibition, most hits filed as inhibitors; 290,000 tested, 0.37% active; AID 1721, 2009; also: potency is read from the fitted curve at half-maximal effect; % is scaled to controls: 0 for no effect and ±100 for the full control effect
Target sequence (Q27686 whole entry, looked up): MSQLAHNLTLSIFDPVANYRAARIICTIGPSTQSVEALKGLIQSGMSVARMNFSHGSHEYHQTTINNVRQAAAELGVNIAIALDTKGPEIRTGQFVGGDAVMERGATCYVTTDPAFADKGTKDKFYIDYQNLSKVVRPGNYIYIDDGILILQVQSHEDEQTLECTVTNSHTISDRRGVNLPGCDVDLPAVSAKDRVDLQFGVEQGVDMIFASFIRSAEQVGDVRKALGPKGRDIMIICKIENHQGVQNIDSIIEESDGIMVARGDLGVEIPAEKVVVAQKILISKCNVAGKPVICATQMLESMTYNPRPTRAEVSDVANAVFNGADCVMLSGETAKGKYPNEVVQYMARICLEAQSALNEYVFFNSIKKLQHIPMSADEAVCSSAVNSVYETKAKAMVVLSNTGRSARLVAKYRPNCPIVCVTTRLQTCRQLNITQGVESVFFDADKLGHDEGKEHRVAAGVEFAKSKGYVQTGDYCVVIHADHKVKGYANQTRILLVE
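Screened at intermediate enzyme activity to detect both inhibitors and activators: LmPK at 0.1 nM, with a 0.5 nM enzyme column as activation reference. PEP 0.5 mM, ADP 0.1 mM; ATP detected by luminescence after 1 h.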
TbPYK inhibitor = qHTS of Trypanosoma Brucei Inhibitors; TbPYK enzyme, Kinase-Glo Plus ATP luminescence, 45 min; 410,000 tested, 0.12% active; AID 624173, 2012; Potency, µM (series often up to 76.8 µM), inactives show top-dose activity, negative = inhibition, actives largely listed as inhibitors; pyruvate kinase (Trypanosoma brucei), Q57TT1; also: potency is read from the fitted curve at half-maximal effect; % is scaled to controls: 0 for no effect and ±100 for the full control effect; nearly all actives have a fitted effect of over 50% in size
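Readout: single end-point luminescence (Kinase-Glo Plus, 10 min). Reaction conditions were TbPYK/substrate plus 130 uM ADP, 45 min at RT, pH 7.2 TEA buffer. No-enzyme wells served as controls, and data were normalized before concentration-response fitting.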
RE007 growth inh = qHTS Assay for Inhibitors of the HIV-1 protein Vpr; S. pombe RE007 Vpr strain, BacTiter-Glo ATP luminescence, 24 h; Potency, µM (series often up to 92.2 µM), for the others: top-dose activity change, negative = less growth, hits mostly inhibitors; 360,000 tested, 0.21% active; active = well fitted falling curve with a large enough effect; inconclusive = small, poorly fitted or top-dose-only effect; inactive = no such curve, though single readings can be large or run the other way; also: potency is read from the fitted curve at half-maximal effect; % is scaled to controls: 0 for no effect and ±100 for the full control effect; nearly all actives have a fitted effect of over 50% in size
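Fission yeast RE007 carrying one integrated HIV-1 vpr copy, seeded at OD 0.01 in PMG+AL medium with 23 nL pinned compound. Grown 24 h at 30 degrees; viability read by BacTiter-Glo luminescence after 5 min.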
Cycloheximide cs = Cycloheximide Counterscreen for Small Molecule Inhibitors of Shiga Toxin. cell reporter, cycloheximide protein synthesis inhibition counterscreen. max response, %. 300,000 tested, 12% active. AID 2314, 2010; in the data active = max response mostly above about 13%, no sharp cut-off; inactive = mostly below about 14%; also: read at 38.3 µM for the half of the compounds with a filed dose; 0% is about no effect
Shiga toxin inh = A qHTS for Small Molecule Inhibitors of Shiga Toxin | inhibition, % at 38.7 µM | AID 2315, 2010 | 290,000 tested, 9.2% active | Vero cells, Shiga toxin protein synthesis inhibition reporter; in the data active = inhibition mostly above about 28%, no sharp cut-off; inactive = mostly below about 43%; also: 0% is about no effect
* hit, by the source's call; u = inconclusive; x = no result shown; [ ] = another dose, or the depositor's remark. Shown is part of a subset that was picked to be rich in hits. Unless noted, calls follow the shape of the dose curve; as a rule, active = well fitted curve in the direction sought with a large enough effect; inconclusive = small, poorly fitted or top-dose-only effect, or another doubt; inactive = no such curve, though single readings can be large; an effect the other way counts as inactive or inconclusive.

SMILES	FBPA Giardia inh	LmPK inhibitor	TbPYK inhibitor	RE007 growth inh	Cycloheximide cs	Shiga toxin inh
C[C@@H]1C(=O)N(S(=O)(=O)c2ccc([N+](=O)[O-])cc2)[C@H]1c1ccc(F)cc1	20.8%	x	x	x	-1.6	-11.4
O=C(COc1ccc(-c2ccccc2)cc1)N1CCN(C(=O)c2cccs2)CC1	-4.8%	3.2%	7.8%	u	15.2*	40.2*
NC(=O)c1c(NC(=O)c2cc3ccccc3o2)sc2c1CCC2	-2.4%	-8.4%	-4.4%	-26.1%	35.9*	72.0*
CCSc1nnc(NC(=O)CC(C)C)s1	8.9%	-6.4%	0.8%	0.4%	18.4*	27.9
COc1ccccc1N1Cc2ccccc2C1	-27.1%	-5.8%	3.9%	-15.9%	21.3*	3.9
CCCn1c(N)c(Sc2ccccc2[N+](=O)[O-])c(=O)n(CCC)c1=O	-0.9%	6.6%	2.0%	23.7%	-3.5	-2.9
COc1cc(/C=N/NC(=Nc2ccc(C)cc2)c2nc3ccccc3s2)ccc1O	-1.4%	-11.9%	-13.9%	-11.5%	42.0*	99.6*
CNC(C(=O)c1ccccc1)C(OC)c1ccc(C)cc1 (configuration not stated)	0.9%	1.9%	-0.2%	2.9%	11.4*	44.0*
Cc1ccc(CNC(=O)CCSCc2ccccc2F)cc1	4.7%	2.3%	6.5%	-4.0%	10.6	-12.7
CCC1CC2CC3c4[nH]c5ccc(OC)cc5c4CCN(C2)C13 (configuration not stated)	x	x	-11.4%[157 µM]	x	x	x
CCOC(=O)N1CCN(Cc2nc3cc(NC(=O)c4ccco4)ccc3n2CC)CC1	4.3%	4.4%	-6.4%	-17.7%	22.9*	32.4
CCC(NC(=O)c1ccccc1NC(=O)c1ccco1)C(=O)O (configuration not stated)	10.3%	4.8%	-15.7%	-7.2%	-3.9	-21.6
Cc1cc(NC(=O)Nc2cc(F)ccc2F)no1	6.2%	3.5%	2.3%	x	9.2*	34.8
CCN(CC(=O)NCc1cccs1)C(=O)c1ccc(S(=O)(=O)Nc2ccccc2Cl)cc1	x	x	-12.8%	12.8%	x	x
Oc1ccccc1-c1nnc2n1CCCCC2	0.8%	0.5%	-0.5%	15.1%	-2.9	-10.7
CCOc1ccc(NC(=O)Cn2c(=O)cc(C)c3c(C)nn(-c4cccc(Cl)c4C)c32)cc1	x	x	6.1%	x	x	x
CCOC(=O)c1sc(=NC(=O)c2ccccc2)n(C)c1C	4.5%	10.1%	0.5%	-3.0%	35.9*	89.5*
N#C/C(=C/c1ccncc1)c1nc2ccccc2s1	-12.8%	-4.1%	-15.2%	-28.2%	29.9*	43.7*
Cc1cc(C)nc(SCc2cn3ccccc3n2)n1	-14.7%	0.9%	-0.7%	4.7%	22.4*	26.7
CNc1ccccc1-n1ccc(-c2ccccc2)n1	-4.5%	5.1%	3.2%	u	35.6*	86.5*
CCc1cc(C(=O)NNC(=S)Nc2cccc(C)c2)cs1	3.7%	-8.3%	-13.9%	-23.8%	28.0*	66.0*
CCOc1ccc(N=c2scc(-c3ccccc3)n2CCO)cc1	-5.0%	2.3%	-17.1%	-1.2%	28.6*	43.2
CCCCN1C(=O)C(=O)N(CC(=O)Nc2cc(OCC)c(N3CCOCC3)cc2OCC)C1=O	-5.6%	10.3%	1.5%	-0.9%	-2.2	-5.2
O=C(CNC(=O)c1ccc(Cl)cc1)NC1CCCCC1	x	-11.8%	1.0%	-1.6%	5.1	-30.0
CCOC(=O)c1ccc(NC(=S)NN2CCOCC2)cc1	-22.2%	-1.5%	-10.0%	0.2%	32.2*	39.2*
SMILES	FBPA Giardia inh	LmPK inhibitor	TbPYK inhibitor	RE007 growth inh	Cycloheximide cs	Shiga toxin inh
COC(=O)c1ccccc1S(=O)(=O)N1CCc2nc(-c3ccc(OC)cc3C)c3c(c2C1)CO[C@@H](c1ccccc1)C3	5.0%[12.9 µM]	-1.8%[11.5 µM]	x	x	x	x
O=C(CCc1nnc(-c2ccsc2)o1)N1CCCCC1CCn1ccnc1 (configuration not stated)	-0.2%	6.1%	-8.6%	-2.6%	5.9	20.8
Cc1ccc(S(=O)(=O)/C(=C/Cl)NC(=O)c2ccccc2)cc1	-5.6%	-9.3%	-16.6%	0.0%	14.9*	13.4
C=CCN1CCN(C(=O)c2oc3ccccc3c2C)CC1	-15.4%	1.3%	-10.0%	-8.4%	20.3*	20.7
Cn1c(NCc2c(O)ccc3ccccc23)nc2ccccc21	-15.2%	6.6%	0.7%	1.4%	6.9	33.3
NNC(=O)CS(=O)(=O)c1ccc(Cl)cc1	-8.9%	-1.5%	4.5%	0.2%	1.0	0.4
Cc1cccc(N2CCN(C(=O)CCCOc3ccccc3)CC2)c1C	1.5%	-7.7%	-6.2%	-6.6%	63.6*	134.5*
CCN(CC)CCOC(=O)c1ccc(N/C=C(/C#N)c2nc(-c3ccc4c(c3)OCO4)cs2)cc1	1.1%	3.4%	-0.2%	-6.4%	30.8*	24.7
O=C(NC(=S)Nc1ccccc1Cl)c1csnn1	-11.3%	-0.3%	3.6%	-8.9%	37.7*	42.5*
COc1ccc(C(OCCN2CCC[C@H](C(=O)O)C2)(c2ccc(OC)cc2)c2ccc(OC)cc2)cc1	1.1%	x	x	x	-6.1	2.8
Cc1ccc(N2CCN(/N=C/c3sccc3C)CC2)cc1	5.8%	10.3%	-4.5%	-6.3%	12.1*	10.0
Cc1cc(C)cc(C(=O)Nc2c3c(nn2-c2ccccc2C)CS(=O)(=O)C3)c1	x	x	2.2%	x	x	x
CN(C)/N=C/C=C1\CC/C(=C\c2ccc(Br)cc2)C1=O	1.2%	-0.9%	-8.9%	-23.3%	12.5	-4.2
Cc1ccc(N=N/C(=C\O)C(=O)c2ccncc2)cc1	-19.5%	9.9%	0.4%	20µM*	9.5	30.7
O=S(=O)(N/N=C\c1ccc(-c2ccccc2Cl)o1)c1ccccc1	-11.2%	4.6%	-7.1%	-17.7%	-1.3	18.7
CCc1ccccc1NC(=O)C1CCCN(c2nnc(-n3c(C)ccc3C)s2)C1 (configuration not stated)	x	x	-2.9%	x	x	x
CCCC(=O)NC(=S)Nc1ccccc1F	0.7%	-7.0%	0.4%	-24.3%	15.3*	73.9
O=C(CNC(=O)c1ccc(Cl)cc1)OCC(=O)c1ccc2c(c1)OCCO2	11.7%	9.4%	1.1%	3.2%	44.9*	37.5
COc1cccc(-c2nccc(NCc3ccccc3)n2)c1	-4.2%	x	x	x	x	x
COC(=O)c1sccc1S(=O)(=O)N(CC(=O)NCc1ccccc1)c1ccc(C)cc1	x	x	1.3%	x	x	x
COc1ccc(CC(=O)Nc2sc3c(c2C(=O)Nc2c(C)cccc2C)CCCCC3)cc1	x	x	-1.0%	x	x	x
O=C(NNc1nc2ccccc2s1)Nc1ccc(F)cc1	-7.3%	0.4%	1.9%	-13.1%	61.8*	84.9*
CCOc1ccc(NC(=O)c2ccc3c(c2)CCN3S(=O)(=O)CC)cc1	x	x	3.7%	x	x	x
O=c1c2cccc3c(N4CCOCC4)ccc(c32)c2nc3ccccc3n12	4.9%	3.0%	x	x	29.2*	73.0*
